Test results from PubChem BioAssay.
The source made the active and inactive calls.

Columns and labels:
[1] = anti-His antibody binders, primary screen, artefact control for SMM control protein annotation, biochemical, small-molecule microarray, 635 nm fluorescence (AID 1128); conditions: anti-His Alexa647 antibody binding, higher = more signal;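 also: score merges feature fluorescence with signal-to-noise for each printed compound spot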
[2] = test system: Human papillomavirus type 1a E7 protein (residues 1-88); experiment: HPV1a E7 small-molecule binders, primary screen, biochemical, small-molecule microarray, residues 1-88, 635 nm (AID 1129); conditions: small-molecule microarray binding, fluorescence 635 nm; higher = more signal
[3] = molecular target: Focal adhesion kinase 1 (Homo sapiens) (UniProt Q05397); experiment: small-molecule microarray binders of FAK, primary screen, biochemical, 635/667 nm fluorescence, BSA, DTT (AID 1130); conditions: PTK2 binding, 635 nm fluorescence, higher = more signal;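 also: composite of spot emission at 667 nm and signal to noise over triplicate slides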
Focal adhesion kinase 1 (Homo sapiens), sequence (Q05397 whole entry, looked up): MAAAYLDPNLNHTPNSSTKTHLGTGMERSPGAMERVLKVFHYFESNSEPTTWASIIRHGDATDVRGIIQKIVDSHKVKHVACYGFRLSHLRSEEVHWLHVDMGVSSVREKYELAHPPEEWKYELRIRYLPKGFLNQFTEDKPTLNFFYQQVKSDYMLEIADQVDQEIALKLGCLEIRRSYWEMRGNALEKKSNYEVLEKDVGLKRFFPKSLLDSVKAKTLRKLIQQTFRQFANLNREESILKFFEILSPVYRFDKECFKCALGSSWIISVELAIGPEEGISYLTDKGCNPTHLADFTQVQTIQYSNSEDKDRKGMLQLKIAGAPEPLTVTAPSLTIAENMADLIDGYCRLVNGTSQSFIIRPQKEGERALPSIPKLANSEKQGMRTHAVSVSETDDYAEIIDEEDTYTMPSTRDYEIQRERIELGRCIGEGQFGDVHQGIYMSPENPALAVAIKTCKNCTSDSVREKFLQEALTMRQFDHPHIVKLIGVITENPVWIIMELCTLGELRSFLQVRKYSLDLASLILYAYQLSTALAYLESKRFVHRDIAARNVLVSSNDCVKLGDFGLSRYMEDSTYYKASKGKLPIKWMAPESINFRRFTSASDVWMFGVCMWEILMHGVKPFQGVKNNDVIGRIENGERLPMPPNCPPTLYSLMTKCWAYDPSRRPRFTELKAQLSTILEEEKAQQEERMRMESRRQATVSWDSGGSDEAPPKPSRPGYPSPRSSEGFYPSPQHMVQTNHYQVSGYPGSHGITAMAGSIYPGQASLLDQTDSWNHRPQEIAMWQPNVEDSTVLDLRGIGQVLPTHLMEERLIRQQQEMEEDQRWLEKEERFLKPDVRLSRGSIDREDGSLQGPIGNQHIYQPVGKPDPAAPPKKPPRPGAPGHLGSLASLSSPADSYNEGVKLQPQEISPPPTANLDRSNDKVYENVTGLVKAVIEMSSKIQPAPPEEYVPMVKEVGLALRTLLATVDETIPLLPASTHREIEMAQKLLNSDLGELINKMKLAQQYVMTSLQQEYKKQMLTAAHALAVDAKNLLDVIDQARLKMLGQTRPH

[4] = test system: Fibrinogen (Alexa647-labelled); experiment: fibrinogen binders on compound microarrays, profiling panel, artefact control for SMM control-protein annotation, biochemical, small-molecule microarray, 635/667 nm fluorescence (AID 1131); conditions: fibrinogen-A647 binding fluorescence, higher = more signal;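 also: z-score merges 667 nm fluorescence with per-spot signal-to-noise over triplicate slides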
[5] = molecular target: Follistatin (Homo sapiens) (UniProt P19883); experiment: follistatin binders on small-molecule microarrays, primary screen, biochemical, small-molecule microarray, 635/667 nm fluorescence (AID 1132); conditions: FST binding, 635 nm fluorescence, higher = more signal
Follistatin (Homo sapiens), sequence (P19883 whole entry, looked up): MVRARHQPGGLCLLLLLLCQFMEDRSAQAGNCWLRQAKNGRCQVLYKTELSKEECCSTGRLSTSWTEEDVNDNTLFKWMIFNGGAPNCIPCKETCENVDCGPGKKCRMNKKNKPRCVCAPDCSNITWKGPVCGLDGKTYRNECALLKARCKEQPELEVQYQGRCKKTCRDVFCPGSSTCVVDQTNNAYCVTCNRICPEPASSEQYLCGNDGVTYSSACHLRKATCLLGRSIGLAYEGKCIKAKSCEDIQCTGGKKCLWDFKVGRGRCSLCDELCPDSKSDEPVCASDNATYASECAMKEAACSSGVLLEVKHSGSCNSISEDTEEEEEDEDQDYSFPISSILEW

[6] = molecular target: Fibroblast growth factor 2 (Homo sapiens) (UniProt P09038); experiment: FGF2 binders on small-molecule microarrays, primary screen, biochemical, small-molecule microarray, 635/667 nm fluorescence (AID 1133); conditions: small-molecule microarray binding, FGF2, fluorescence 635/667; higher = more signal
Fibroblast growth factor 2 (Homo sapiens), sequence (P09038 whole entry, looked up): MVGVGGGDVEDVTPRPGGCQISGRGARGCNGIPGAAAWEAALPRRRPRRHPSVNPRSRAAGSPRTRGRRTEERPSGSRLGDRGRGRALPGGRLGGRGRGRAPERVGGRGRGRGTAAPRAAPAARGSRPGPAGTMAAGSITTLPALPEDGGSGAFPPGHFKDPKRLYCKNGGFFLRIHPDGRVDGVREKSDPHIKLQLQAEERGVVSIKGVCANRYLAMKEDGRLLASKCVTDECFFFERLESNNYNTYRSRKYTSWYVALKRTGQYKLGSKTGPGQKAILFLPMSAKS

[7] = mitochondrial membrane potential change in A549 cells, profiling panel, cell-based, JC-1 fluorescence, basal, 24 h, 100 nL (AID 1138); conditions: higher = more signal;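 also: A549 lung adenocarcinoma cells under basal conditions with no added stimulus; test concentration not given here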
[8] = test system: Lefty1; experiment: Lefty1 binders on small-molecule microarrays, primary screen, biochemical, small-molecule microarray, 635/667 nm fluorescence (AID 1139); conditions: small-molecule microarray binding, fluorescence 635/667; higher = more signal
[9] = test system: wheat germ agglutinin (Triticum aestivum), Alexa647-labelled; experiment: wheat germ agglutinin binders on compound microarrays, profiling panel, artefact control for SMM control-protein annotation, biochemical, small-molecule microarray, 635/667 nm fluorescence (AID 1140); conditions: WGA-A647 binding, 635 nm fluorescence, higher = more signal;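 also: score merges 667 nm feature emission with signal to noise over triplicate slides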
[10] = molecular target: Luciferin 4-monooxygenase (Photinus pyralis) (UniProt P08659); experiment: firefly luciferase enzyme inhibitors, primary screen, biochemical, luminescence, purified enzyme, 2006 set (AID 1141); conditions: SteadyGlo luminescence, 30 min, higher = more signal, called active from +8 up or from −8 down;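 also: cell-free assay with purified firefly luciferase at 100 ng per well in PBS; test concentration not given here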
Luciferin 4-monooxygenase (Photinus pyralis), sequence (P08659 whole entry, looked up): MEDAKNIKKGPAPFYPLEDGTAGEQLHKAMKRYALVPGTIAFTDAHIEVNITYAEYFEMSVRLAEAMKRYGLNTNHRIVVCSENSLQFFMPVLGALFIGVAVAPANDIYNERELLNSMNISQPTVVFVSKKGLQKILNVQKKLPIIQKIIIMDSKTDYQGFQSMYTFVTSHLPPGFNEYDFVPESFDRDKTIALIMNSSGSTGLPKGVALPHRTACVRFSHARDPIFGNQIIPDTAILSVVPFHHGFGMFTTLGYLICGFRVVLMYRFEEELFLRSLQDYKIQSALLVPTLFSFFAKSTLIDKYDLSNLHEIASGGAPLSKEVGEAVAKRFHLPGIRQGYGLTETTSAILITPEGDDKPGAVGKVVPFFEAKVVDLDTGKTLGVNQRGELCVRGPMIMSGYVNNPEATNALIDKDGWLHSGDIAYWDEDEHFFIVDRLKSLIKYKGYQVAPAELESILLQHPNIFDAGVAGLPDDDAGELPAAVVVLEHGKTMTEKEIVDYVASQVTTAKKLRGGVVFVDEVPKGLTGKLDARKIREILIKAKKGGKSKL

SMILES	composite z-score [1]	composite z-score [2]	composite z-score [3]	composite z-score [4]	composite z-score [5]	composite z-score [6]	z-score [7]	composite z-score [8]	composite z-score [9]	z-score [10]
COc1cc(NN2C(C(O)C3CCCCC3)C=CC3C(=O)N(C)C(=O)C32)cc(OC)c1OC (stereo not given)	0.901	1.23	1.97	1	0.954	-0.0452	1.75	-0.608	1.16	-0.527 (inactive)
[N-]=[N+]=NCc1ccccc1[C@H]1OC(c2ccc(OCCCO)cc2)=N[C@@]1(CCS(=O)(=O)c1ccccc1)C(=O)NCc1ccccc1	1.41	1.2	0.13	0.941	1.36	0.623	0.453	0.189	0.703	-1.41 (inactive)
CCOC(=O)C1=C[C@@H](C(C)(C)C)N(S(=O)(=O)c2ccc(C)cc2)[C@H]1c1cccc(Cl)c1	1.07	1.22	2.77	0.862	0.677	0.556	2.42	1.26	1.01	1.24 (inactive)
[N-]=[N+]=NCc1ccccc1[C@@H]1OC(c2ccc(OCCCO)cc2)=N[C@]1(Cc1ccccc1N=[N+]=[N-])C(=O)N1CCCCC1	1.97	1.24	0.182	0.816	0.845	0.483	0.909	0.082	0.756	-1.61 (inactive)
COC(=O)C1N=C(c2ccc(OCCCO)cc2)N(c2ccccc2)O1 (stereo not given)	1.91	1.15	-0.0976	0.992	1.33	1.76	1.8	0.156	1.29	-7.36 (inactive)
O=C1C2C=CC(C(O)c3ccc(I)cc3)N(Nc3ccccc3)C2C(=O)N1c1ccccc1 (stereo not given)	1.45	1.19	0.83	0.907	0.862	0.0891	-0.0457	-0.358	1.44	-0.102 (inactive)
CCCCC(=C=CC[C@H](O)c1ccc(OCCO)cc1)C[C@H](O)COCc1ccccc1	0.522	0.0648	0.477	-0.56	0.163	0.501	2.19	0.235	-0.0019	-1.22 (inactive)
CCN(CC)c1ccc(N2CC=CC34O[C@@H]5/C=C\CCC(C)OC(=O)C5[C@H]3C(=O)N(C(C)CO)[C@@H]4C2=O)cc1 (stereo not given in full)	-0.361	-0.935	0.212	-0.145	0.565	-0.0619	0.723	0.321	-0.663	-1.5 (inactive)
COCCCNC(=O)[C@@]1(c2ccc([N+](=O)[O-])cc2)CC(=O)N(CC23CC4CC(CC(C4)C2)C3)[C@@H]1c1ccc(CO)cc1I	1.77	0.892	0.0865	0.705	1.16	0.614	-0.189	-0.122	0.47	0.482 (inactive)
COCC(=C=CC[C@@H](O)c1cccc(OCCO)c1)CCO	-0.128	-0.113	-0.128	0.984	0.734	0.377	0.293	0.565	1.1	-1.31 (inactive)
O=C1OCC=C[C@H]2OC34C=CCN(c5ccc6ccccc6c5)C(=O)[C@H]3N(CCCCCO)C(=O)[C@@H]4[C@@H]12 (stereo not given in full)	0.0997	-0.381	1.05	-0.639	-1.38	-1.42	-0.164	-1.23	0.129	-0.397 (inactive)
C=C[C@@H](OC)[C@H](OC(=O)Nc1ccc(SC)cc1)c1ccc(OCCO)cc1	2.02	0.815	0.317	0.951	1.17	0.377	-1.48	0.545	0.653	-2.25 (inactive)
CO[C@H]1O[C@H](CO)[C@@H](OC(=O)c2ccc(Br)cc2)[C@@H]2OC(=O)[C@H](Cc3ccccc3)C/C=C/C[C@@H](Cc3ccccc3)C(=O)O[C@@H]12	0.478	0.817	0.703	0.135	0.84	1.37	0.0305	0.416	-0.0716	0.659 (inactive)
O=C(O)[C@H]1C[C@H]2C(=O)N[C@@H](Cc3ccccc3)C(=O)N2[C@H]1c1cccc(OCCO)c1	1.7	-0.0006	-0.167	0.472	1.43	1.44	0.706	1.33	0.568	-0.832 (inactive)
COCCOC(=O)N1C(=O)[C@@]2(c3cc(C#CCNC(N)=O)ccc31)[C@H](c1ccc(O)cc1)N1[C@H](c3ccccc3)[C@H](c3ccccc3)OC(=O)[C@H]1[C@@H]2C(N)=O	-0.685	-0.703	-0.529	-1.39	-1.91	-0.93	0.902	-1.72	-1.18	-1.03 (inactive)
COc1cc(NN2C(C(O)C3CCCCC3)C=CC3C(=O)N(c4ccccc4)C(=O)C32)cc(OC)c1OC (stereo not given)	1.96	1.26	0.724	0.964	0.459	-0.776	-0.0727	-0.175	1.23	-0.45 (inactive)
CC(CO)N1C(=O)[C@@H]2[C@H]3C(=O)OCC=C[C@H]3OC23C=CCN(c2ccc(Cl)cc2)C(=O)[C@@H]13 (stereo not given in full)	-0.715	-1.39	0.0657	-2.3	-2.57	-1.07	1.18	-2.1	-1.81	-0.619 (inactive)
